According to a collection of fitness landscapes (doi:10.1016/j.celrep.2020.107928):
Over roughly 81,000 sequences, “one-hybrid fitness for binding parS DNA” has its median near -0.17; the highest 2% begin near 0.51. The full list was thinned out, with the highest values kept by preference.

B1: Caulobacter ParB omega fusion; a variant is named by its letters at X, in order, B8GW30 (parent)
chain: MESVVVGEPGMSEGRRGLGRGLSALLGEVDAAPAQAPGEQLGGSREAPIEILQRNPDQPRRTFREEDLEDLSNSIREKGVLQPILVRPSPDTAGEYQIVAGERAWRAAQRAGLKTVPIMVRELDDLAVLEIGIIENVQRADLNVLEEALSYKVLMEKFERTQENIAQTIGKSXSHVANXMRLLXLPDEVQSYLVSGELTAXHARAIAAAADPVALAKQIIEGGLSVRETEALARKAPNLSAGKSKGGRPPRVKDTDTQALESDLSSVLGLDVSIDHRGSTGTLTITYATLEQLDDLCNRLTRGI

Variants of: B1
Test: one-hybrid fitness for binding parS DNA (scaled: cognate 1, non-cognate 0); higher = stronger binding
Conditions: with parS DNA site
Procedure, shortened: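 On M9-minus-histidine containing 0.1 mM IPTG and 5 mM 3-AT, E. coli USO cells with a HIS3 reporter, site 19 bp from the promoter, grew 48 hours at 37°C to select Caulobacter ParB libraries randomised at four specificity codons. Plasmids from before and after were Illumina-sequenced, with three replicate libraries pooled and variants under 10 reads left out. Fitness is the log change in variant-to-wild-type read ratio, rescaled against cognate and non-cognate.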

| Variant | one-hybrid fitness for binding parS DNA |
| --- | --- |
| TVTE | ≤ 0.2 |
| HTAD | ≤ 0.2 |
| AGDD | ≤ 0.2 |
| KANA | ≤ 0.2 |
| WSQY | ≤ 0.2 |
| NLNG | ≤ 0.2 |
| DWLT | ≤ 0.2 |
| RAAN | 0.448 |
| RAAG | 1 |
| RAFY | 0.499 |
| RAFR | ≤ 0.2 |
| RAFG | 0.978 |
| RAAP | ≤ 0.2 |
| KYLA | ≤ 0.2 |
| TKWY | ≤ 0.2 |
| KNQS | ≤ 0.2 |
| CSRV | ≤ 0.2 |
| ATTE | ≤ 0.2 |
| WMPS | ≤ 0.2 |
| CPLP | ≤ 0.2 |
| GALY | ≤ 0.2 |
| NGLG | ≤ 0.2 |

| Variant | one-hybrid fitness for binding parS DNA |
| --- | --- |
| RQQC | 0.951 |
| RQQQ | ≤ 0.2 |
| RQGK | ≤ 0.2 |
| RQSQ | ≤ 0.2 |
| RQSC | 0.968 |
| RQHR | ≤ 0.2 |
| RQGM | 0.287 |
| RQSY | 0.465 |
| RQGC | 0.916 |
| RQHC | 0.946 |
| RQHM | 0.325 |
| RQQK | ≤ 0.2 |
| KYCL | ≤ 0.2 |
| AFDN | ≤ 0.2 |
| GKGS | ≤ 0.2 |
| WSNM | ≤ 0.2 |
| GTTW | ≤ 0.2 |
| ACNL | ≤ 0.2 |
| CRNF | ≤ 0.2 |
| SNIR | ≤ 0.2 |
| RQYC | 0.94 |
| RQLQ | ≤ 0.2 |

| Variant | one-hybrid fitness for binding parS DNA |
| --- | --- |
| RQYF | 0.256 |
| RQCQ | ≤ 0.2 |
| RQLC | 0.952 |
| RQLY | 0.442 |
| RQRY | 0.504 |
| RQCC | 0.874 |
| RQRF | 0.247 |
| RQCK | ≤ 0.2 |
| RQYR | ≤ 0.2 |
| RQRC | 0.943 |
| VAQC | ≤ 0.2 |
| FEDR | ≤ 0.2 |
| QQVS | ≤ 0.2 |
| VEHM | ≤ 0.2 |
| CAAW | ≤ 0.2 |
| APPF | ≤ 0.2 |
| YVRD | ≤ 0.2 |
| RQWN | 0.286 |
| RQWD | ≤ 0.2 |
| RQWC | 0.797 |
| CVQT | ≤ 0.2 |
| RFAD | ≤ 0.2 |

| Variant | one-hybrid fitness for binding parS DNA |
| --- | --- |
| RFFS | 0.841 |
| RFFD | ≤ 0.2 |
| RFAH | ≤ 0.2 |
| RFFP | ≤ 0.2 |
| RFAS | 0.976 |
| LQNH | ≤ 0.2 |
| TREM | ≤ 0.2 |
| DHQQ | ≤ 0.2 |
| STCC | ≤ 0.2 |
| RTCK | ≤ 0.2 |
| RICY | 0.492 |
| RMCG | 1.04 |
| RICQ | 0.256 |
| RMCN | 0.389 |
| RMCH | 0.262 |
| RSCG | 0.966 |
| RDCG | ≤ 0.2 |
| RTCQ | ≤ 0.2 |
| RSCQ | ≤ 0.2 |
| RICG | 0.976 |
| RTCG | 0.999 |
